Rows were chosen to be rich in hits. Some 2.4% of all compounds tested hit in one or more screens of this group.
Pf Dd2 inh = P. falciparum Dd2 growth inhibitors, primary screen, SYBR Green fluorescence, single dose replicates. AID 1159554, 2015. 72 h; hits give low values. 94,000 compounds, 2.3% hits. activity change, % at 10 µM; in the data active = activity change below about -80%; inconclusive = no clear call, values can overlap the other calls
C diff growth = C. difficile growth inhibitors, primary screen, HTS. Clostridium difficile clinical isolate growth, OD600, 24 h; hits give low values. growth activity, negative = inhibition, % at 16 µg/mL (by protocol). 86,000 compounds, 0.25% hits. AID 1259249, 2017;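 active = mean growth activity at or below -80% and every replicate also at or below -80%; inconclusive = mean at or below -80% but some replicate above -80%; inactive = mean growth activity above -80%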
Of the large screens only hits and unclear results are named; the others gave an inactive call.

Cc1noc(C)c1NC(=O)Nc1ccc2c(c1)C(=O)N([C@@H](C)CO)C[C@@H](C)[C@@H](CN(C)S(=O)(=O)c1ccc(Cl)cc1)O2	none
CNC[C@H]1Oc2ccc(NS(=O)(=O)c3cccs3)cc2CC(=O)N([C@@H](C)CO)C[C@@H]1C	none
C[C@H](CO)N1C[C@H](C)[C@H](CN(C)C(=O)Nc2ccc(F)cc2)Oc2c(NC(=O)CCCCCC(=O)Nc3ccccc3N)cccc2C1=O	none
C[C@@H]1CN([C@@H](C)CO)C(=O)Cc2cc(NC(=O)CCCCCC(=O)Nc3ccccc3N)ccc2O[C@H]1CN(C)S(=O)(=O)c1ccc(Cl)cc1	none (no result: C diff growth)
O=C(c1cccnc1)N1C[C@@H]2[C@H](c3ccccc31)[C@H](CO)N2C(=O)Nc1ccc(F)cc1	none
C[C@@H]1CN([C@H](C)CO)C(=O)c2cc(NC(=O)Cn3cnnn3)ccc2O[C@H]1CN(C)S(=O)(=O)c1ccccc1	none
C[C@H]1CCCCO[C@H](CN(C)C(=O)C2CCCCC2)[C@@H](C)CN([C@@H](C)CO)C(=O)c2cc(NC(=O)Nc3ccccc3)ccc2O1	none
C[C@@H]1CCCCO[C@@H](CN(C)C(=O)Nc2ccc(F)cc2)[C@@H](C)CN([C@@H](C)CO)C(=O)c2cc(NC(=O)Nc3ccc(C(F)(F)F)cc3)ccc2O1	Pf Dd2 inh -88.2
C[C@@H]1CCCCO[C@H](CN(C)C(=O)Nc2ccc(F)cc2)[C@H](C)CN([C@H](C)CO)C(=O)c2cc(NS(=O)(=O)c3ccccc3)ccc2O1	Pf Dd2 inh -90.8
COc1ccc2c3c(n(C)c2c1)[C@H](CO)N(Cc1cccnc1)CC31CCN(C(=O)NC(C)C)CC1	none (no result: C diff growth)
CN1C(=O)c2cc(NC(=O)c3cnccn3)ccc2OC[C@@H]2O[C@H](CC(=O)NC3CCC3)CC[C@H]21	none
Cc1cc(C(=O)Nc2cccc3c2O[C@@H](CN(C)Cc2ccc(C(=O)O)cc2)[C@H](C)CN([C@H](C)CO)C3=O)n(C)n1	none
CCC(=O)N1C[C@H]2[C@@H](c3ccccc31)[C@@H](CO)N2Cc1cc(F)ccc1F	none
C[C@H]1CN([C@@H](C)CO)C(=O)c2cccc(NS(=O)(=O)c3ccc(Cl)cc3)c2O[C@@H]1CN(C)Cc1ccc(C(=O)Nc2ccccc2N)cc1	none
COCC(=O)N(C)C[C@H]1Oc2cc(C#Cc3ccccc3)ccc2S(=O)(=O)N([C@@H](C)CO)C[C@@H]1C	none
C[C@@H]1CN([C@H](C)CO)C(=O)Cc2cc(NC(=O)CCCCCC(=O)Nc3ccccc3N)ccc2O[C@H]1CN(C)S(=O)(=O)c1ccc(Cl)cc1	none (no result: C diff growth)
COc1ccc(NC(=O)Nc2ccc3c(c2)C(=O)N([C@@H](C)CO)C[C@H](C)[C@H](CN(C)C(=O)Nc2ccc4c(c2)OCO4)OCCCC[C@@H](C)O3)cc1	Pf Dd2 inh -82.4
C[C@@H]1CN([C@H](C)CO)C(=O)c2cccc(NC(=O)Nc3ccc(F)cc3)c2O[C@@H]1CN(C)Cc1ccc(C(=O)O)cc1	none
C[C@@H]1CCCCO[C@@H](CN(C)Cc2ccc3c(c2)OCO3)[C@H](C)CN([C@H](C)CO)C(=O)c2cc(NC(=O)Nc3ccc(C(F)(F)F)cc3)ccc2O1	C diff growth -94.8
COc1ccc2c3c([nH]c2c1)[C@H](CO)N(C(=O)Nc1ccc(F)cc1)CC31CN(Cc2cc(F)ccc2F)C1	none
O=C(NCC[C@H]1CC[C@H](NC(=O)c2cccnc2)[C@H](CO)O1)Nc1ccc(F)cc1	none
CCCNC(=O)N1CC2(CN(CC3CCOCC3)C2)c2c(n(C)c3cc(OC)ccc23)[C@H]1CO	none
C[C@@H]1CCCCO[C@H](CN(C)C(=O)Nc2ccccc2)[C@H](C)CN([C@@H](C)CO)C(=O)c2cc(NS(=O)(=O)c3ccccc3)ccc2O1	Pf Dd2 inh -84.1 (no result: C diff growth)
C[C@H]1CN([C@@H](C)CO)C(=O)c2cc(-c3ccc(C#N)cc3)cnc2O[C@@H]1CN(C)C(=O)Nc1ccc(C(F)(F)F)cc1	none
COc1ccc(NC(=O)N(C)C[C@H]2Oc3ccc(NS(=O)(=O)c4ccc(F)cc4)cc3C(=O)N([C@@H](C)CO)C[C@H]2C)cc1	none (no result: C diff growth)
C[C@@H]1CN([C@H](C)CO)C(=O)c2c(c3ccccc3n2C)-c2ccccc2CO[C@@H]1CN(C)S(=O)(=O)c1cccc(F)c1	none
C[C@@H]1CN([C@H](C)CO)C(=O)c2cc(NC(=O)CCCCCC(=O)Nc3ccccc3N)ccc2O[C@@H](C)CCCCO[C@H]1CN(C)Cc1ccc(Cl)c(Cl)c1	Pf Dd2 inh -91
COc1ccc(S(=O)(=O)Nc2ccc3c(c2)C(=O)N([C@H](C)CO)C[C@@H](C)[C@@H](CN(C)Cc2ccncc2)O3)cc1	none
C[C@@H]1CCCCO[C@H](CN(C)C(=O)C2CCCCC2)[C@@H](C)CN([C@H](C)CO)C(=O)c2cc(NC(=O)Nc3ccc(F)cc3)ccc2O1	none
N#C[C@H]1[C@H](c2ccccc2-c2cccc(F)c2)[C@@H](CO)N1C(=O)C1CC1	none
N#C[C@@H]1[C@H](c2ccccc2-c2ccccc2F)[C@H](CO)N1C(=O)C1CC1	none
C[C@@H]1CN([C@H](C)CO)C(=O)c2cc(NC(=O)Nc3ccc(F)cc3)ccc2O[C@@H](C)CCCCO[C@@H]1CN(C)C(=O)C1CCCCC1	Pf Dd2 inh -92
C[C@@H]1CN([C@@H](C)CO)C(=O)c2cccc(NC(=O)CCCCCC(=O)Nc3ccccc3N)c2O[C@@H]1CN(C)Cc1ccc(Oc2ccccc2)cc1	Pf Dd2 inh -91.0
C[C@H](CO)N1C[C@H](C)[C@H](CN(C)S(=O)(=O)c2ccc(Cl)cc2)Oc2ccc(NC(=O)CCCCCC(=O)Nc3ccccc3N)cc2CC1=O	Pf Dd2 inh -90.9 (no result: C diff growth)
COc1ccc2c3c([nH]c2c1)[C@H](CO)N(C(=O)Nc1ccc(F)cc1)CC31CCN(S(=O)(=O)c2cccc(C)c2)CC1	Pf Dd2 inh -83

Screening results (PubChem)
